# Experimental data reported in ChEMBL document CHEMBL1157539, “Thousands of chemical starting points for antimalarial lead identification” (Nature, 2010).
# Experiments:
# Assay type in all cases: functional
# [1] = system: Plasmodium falciparum; assay: GSK_TCMDC: Inhibition of Plasmodium falciparum 3D7 in whole red blood cells, using parasite LDH activity as an index of growth. Test compounds present at 2uM
# [2] = system: Plasmodium falciparum; assay: GSK_TCMDC: Inhibition of Plasmodium falciparum Dd2 in whole red blood cells, using parasite LDH activity as an index of growth. Test compounds present at 2uM
# [3] = system: HepG2; assay: GSK_TCMDC: Percent inhibition of human HepG2 cell line. Test compounds present at 10uM.
SMILES,Inhibition [1] [%],Inhibition [2] [%],Inhibition [3] [%]
CCCCCCCN1CCC(CCNc2ccnc3ccc(OC)cc23)CC1,84,86,5
Cc1cc(N(C)C)nc(Nc2ccc(NC(=O)c3c(F)cccc3Cl)cc2)n1,90,36,15
CN(CCN1CCC(c2c[nH]c3ccccc23)CC1)c1ccc(-c2nc3cc(Cl)c(Cl)cc3[nH]2)cc1,100,100,22
O=C(O)C(F)(F)F.O=S(=O)(NCCN1CCCC1)c1ccc(-c2ccc(CNC3Cc4ccccc4C3)cc2)s1,100,97,47
Oc1c(C=Nn2cnnc2)sc2ccccc12,93,68,0
COc1ccc(NC(=O)Nc2ccc(-c3cccc(-c4nc5cccc(C)c5[nH]4)c3)cc2)cc1,100,75,33
Cc1cccc2nc(-c3cccc(-c4ccc(NC(=O)CCc5c[nH]cn5)cc4)c3)[nH]c12,100,92,3
O=C(/C=C/c1ccc(Cl)cc1)NCCCCCN1CCCN(C(=O)Nc2cccc(Cl)c2)CC1,85,10,19
O=c1cc(NCCCNCc2ccc(C(F)(F)F)cc2F)[nH]c2ccccc12,93,48,1
O=C(O)C(F)(F)F.Oc1ccc(CCNc2nc(NCc3ccccc3-c3ccc(C(F)(F)F)cc3)nc(N3CCCNCC3)n2)cc1,95,2,12
O=C(Cc1c[nH]cn1)Nc1ccc(-c2ccc(-c3nc4cc(F)ccc4[nH]3)cc2)cc1,100,91,39
